Screens deposited in PubChem BioAssay by several laboratories.
CYP2C9 activ: human CYP2C9 activators, primary screen, biochemical, luminescence; recombinant CYP2C9, luciferin-H conversion; active compounds read high; factor 1 = untreated enzyme, 0 = blocked; Cytochrome P450 2C9 (Homo sapiens), P11712; activation factor at 5 µM; hit rate 1.4% among 96,000;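 active means activation factor of 2 or more for CYP2C9 at a 5 µM dose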;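 further: 0 = sulfaphenazole-blocked wells and 1 = vehicle-only wells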
sEH inh: soluble epoxide hydrolase inhibitors, primary screen, biochemical, human sEH | recombinant human sEH enzymatic activity assay | inhibition, % at 2 µM | hit rate 0.34% among 91,000 | AID 707, 2007; in the data active means inhibition above about 80%
CYP2C19 inh: blockers of cytochrome P450 2C19 activity – biochemical, luminescence, ADME assay, primary screen; CYP2C19 Supersomes, luciferin-H EGE luminescence, 30 min; inhibition, % at 5 µM; hit rate 21% among 96,000; AID 778, 2007;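 active means CYP2C19 inhibition above a set limit at 5 µM in the primary screen, cut at about 50% in these data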;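 further: plate controls were negative control wells for no effect and 2.5 mM tranylcypromine positive control for full effect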
Target sequence (P33261 whole entry, looked up): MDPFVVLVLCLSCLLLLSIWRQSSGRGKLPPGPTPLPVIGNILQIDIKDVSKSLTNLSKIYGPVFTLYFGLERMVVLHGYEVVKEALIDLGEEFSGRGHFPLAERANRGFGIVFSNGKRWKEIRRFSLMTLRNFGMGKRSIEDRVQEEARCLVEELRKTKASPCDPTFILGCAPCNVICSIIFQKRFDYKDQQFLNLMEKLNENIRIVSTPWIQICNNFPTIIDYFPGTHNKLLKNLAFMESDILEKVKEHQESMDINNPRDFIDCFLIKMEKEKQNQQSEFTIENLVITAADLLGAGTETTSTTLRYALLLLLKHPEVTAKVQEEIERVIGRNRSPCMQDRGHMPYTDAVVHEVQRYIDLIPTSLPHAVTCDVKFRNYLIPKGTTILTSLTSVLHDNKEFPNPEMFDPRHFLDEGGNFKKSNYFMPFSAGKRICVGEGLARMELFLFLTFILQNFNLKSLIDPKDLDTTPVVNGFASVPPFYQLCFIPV
CYP2C19 activ: human CYP2C19 activators, primary screen, biochemical, luminescence; Cytochrome P450 2C19 (Homo sapiens), P33261; recombinant CYP2C19, luciferin-H EGE luminescence; active compounds read high; 0 = fully inhibited enzyme, 1 = untreated enzyme; activation factor at 5 µM; 96,000 tested, under 10 active;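 active means activation factor of at least 2 at 5 µM in the primary screen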;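 further: 0 = wells with 2.5 mM tranylcypromine and 1 = vehicle-only wells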
CYP2C9 inhib: blockers of cytochrome P450 2C9 activity – biochemical, luminescence, ADME assay, primary screen. P11712. CYP2C9 Supersomes, luciferin-H conversion. inhibition, % at 5 µM. hit rate 20% among 96,000;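 active means blocking of liver enzyme CYP2C9 beyond about 50% at 5 µM, limit read from the data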
sEH activator: soluble epoxide hydrolase activators, primary screen, biochemical, human sEH | Bifunctional epoxide hydrolase 2 (Homo sapiens), P34913 | purified human sEH enzymatic activity, activator screen | activation, % at 2 µM | hit rate 0.04% among 91,000 | AID 717, 2007; in the data active means activation above about 37%
Numbers without * were called inactive; . = no result shown. The list is not random: actives were taken first. Their share in the collection is about 27%.

SMILES	CYP2C9 activ	sEH inh	CYP2C19 inh	CYP2C19 activ	CYP2C9 inhib	sEH activator
COc1cccc(-c2nnn(CC(=O)Nc3ccc(C)cc3C)n2)c1OC	0.8	.	11	0.9	19	.
Cc1cnn(-c2cc(Oc3ccccc3)ncn2)c1	0.9	-14	36	0.6	5	14
COc1ccc(CCNc2nc(-c3cccnc3)cs2)cc1OC	0.9	-3	84*	0.2	10	1
COc1cccc(-c2nn3c(-c4cc(C)[nH]n4)nnc3s2)c1	0.6	-12	37	0.6	42	10
CCOC(=O)C1=C(C)Nc2nc(SCC)nn2C1c1ccc(OC)cc1 (centres undefined)	1.2	6	10	0.9	-19	-8
COc1ccc(C(C)=O)cc1CSc1nnc(C)s1	1	.	66*	0.3	-2	.
Cc1cc(C)nc(SCC(=O)c2ccc(O)cc2O)n1	1.3	7	44	0.6	-33	-9
CCOC(=O)C1CCCN(C(=O)Cn2cccc2C(=O)c2ccccc2)C1 (centres undefined)	0.8	-16	25	0.8	22	14
COc1ccc(OCc2nnc3n2N=C(c2ccc(C)cc2)CS3)cc1	0.7	.	30	0.7	32	.
COc1ccc(C(=O)/C=C/Nc2cc(C)on2)c(OC)c1	1.5	.	11	0.9	-51	.
COCCCn1c2nc3ccccc3nc2c2c(=O)n(-c3ccccc3OC)cnc21	0.5	-4	54*	0.5	49	4
Cc1ccc2c(c1)[nH]c1c(N3CCN(Cc4ccccc4)CC3)ncnc12	0.4	-5	36	0.6	65*	4
COc1cc(C)c(CNc2cc(C)cc(C)c2)cc1C	0.9	-4	29	0.7	7	4
Cc1c(Cl)c([N+](=O)[O-])nn1Cc1ccc(C(=O)N/N=C\c2cccc(Br)c2)o1	0.4	96*	68*	0.3	64*	-96
Cc1occc1-c1nnc(SCC(=O)N2c3ccccc3CCc3ccccc32)n1C	0.7	3	29	0.7	32	-4
CCOc1ccc(NC(=O)CSC2=C(C#N)C(c3ccc4c(c3)OCO4)CC(=O)N2)cc1 (centres undefined)	0.8	.	17	0.8	24	.
CC(=O)Nc1ccc(Nc2ncnc3c2cnn3-c2ccc(C)cc2C)cc1	0.5	-4	54*	0.5	52*	7
O=C(c1c(Cl)nc2sccn12)N(C(=O)c1c(Cl)nc2sccn12)c1ccc(Cl)cn1	0	12	100*	0	100*	-12
CCNc1nc2nonc2nc1NCC	2.6*	8	-14	1.1	-160	-7
CCc1ccccc1S(=O)(=O)Cc1ccc(C(=O)N2CCN(c3ccccc3OC)CC2)o1	0	-7	91*	0.1	96*	9
CCc1cc(=O)oc2cc(OCc3nn[nH]n3)ccc12	0.6	-16	23	0.8	40	13
CCOC(=O)NCc1ccc(S(=O)(=O)Nc2c(C)cccc2C)cc1	0.7	-12	75*	0.3	29	10
Cn1c(=O)c2c(nc(CN3CCOCC3)n2CCCO)n(C)c1=O	1	.	-6	1.1	4	.
Cc1ccnc2nc(C(=O)Nc3ccc(N4CCOCC4)cc3)nn12	0.9	-24	54*	0.5	7	22
O=C(Oc1ccc2c(c1)C(=O)c1ccccc1CO2)c1ccccc1	0.3	-5	17	0.8	73*	3
SMILES	CYP2C9 activ	sEH inh	CYP2C19 inh	CYP2C19 activ	CYP2C9 inhib	sEH activator
Cc1ccc(C(=O)NC(C)(COc2nonc2C)COc2nonc2C)cc1	0.3	5	94*	0.1	72*	-2
CCc1nn(CCCC(=O)N2CCc3ccccc3C2)c(=O)c2cc3occc3n12	0.9	.	80*	0.2	8	.
COc1ccc(-n2nnnc2/C=C\Nc2ccccc2C(=O)c2ccccc2)cc1	1.2	3	51*	0.5	-21	0
CCC(Oc1ccccc1)C(=O)Nc1ccc(S(=O)(=O)Nc2cnc3ccccc3n2)cc1 (centres undefined)	0.7	14	6	0.9	29	-11
CCC1CCCCN1C(=O)CSc1nnc(-c2ccco2)o1 (centres undefined)	.	-5	.	.	.	8
O=C(CSc1nnc(Cc2cccs2)n1-c1ccc(Cl)cc1)NCc1ccc2c(c1)OCO2	0.5	-6	35	0.6	54*	6
Nc1nnnn1/N=C/c1ccccn1	1	1	-5	1.1	-4	1
COc1c(C)cccc1C(=O)Nc1ccc(N2CCN(S(C)(=O)=O)CC2)cc1	1	-10	-1	1	-1	10
COc1ccc(C2CC(=O)C=C(NCCC(C)C)C2)cc1 (centres undefined)	.	4	.	.	.	2
CC(C)(C)c1ccc(C(=O)c2c[nH]c(C(=O)NCCCN3CCOCC3)c2)cc1	1	.	8	0.9	-1	.
O=S(=O)(NCc1ccc2c(c1)OCO2)c1cccc2cccnc12	2.7*	-4	64*	0.4	-170	4
Cc1cc(C(=O)NCCCN2CC(C)CC(C)C2)n(-c2ccccc2)n1 (centres undefined)	1	-5	-7	1.1	-3	2
COC(=O)C1=C(C)NC(C)=C(C(=O)OC)C1c1ccc(OC(=O)c2ccco2)cc1	0.4	21	12	0.9	57*	-21
CCOC(=O)c1c(C)oc2c1c1c(c3ccccc32)OCN(Cc2cccnc2)C1	0.5	-6	46	0.5	54*	5
CCOC(=O)Cc1nnc(NC(=O)COc2ccc(OC)cc2)s1	0.4	-1	0	1	61*	0
O=C1c2ccc3c4c(ccc(c24)C(=O)N1Cc1cccnc1)C(=O)N(Cc1cccnc1)C3=O	1	1	-12	1.1	-4	0
N#Cc1c(N)nc2c(c1N)CC(=O)N2c1ccc(Cl)cc1	0.7	-4	52*	0.5	30	5
CCCCC(=O)Nc1sc2c(c1C(=O)OCC)CCC(C=O)=C2Cl	0.9	-14	2	1	10	15
O=C(c1cc(-c2cccnc2)nc2ccc(Br)cc12)N1CCN(c2ncccn2)CC1	0.4	.	34	0.7	58*	.
O=C(Nn1cnnc1)c1ccncc1	0.9	18	0	1	9	-19
CCN(CC)C(=O)c1sc2[nH]c(=S)n(-c3ccccc3)c(=O)c2c1C	1.2	3	11	0.9	-20	0
Cc1ccc(NCC(=O)c2ccccc2)cc1Cl	1	3	34	0.7	-4	-1
